Whole data set: some 59,000 sequences, median the read-out near -0.00055, cut for the lowest 2% near -2. Only a selection was taken, and the lowest values are over-represented in it overall.

This assay can be described thus: Identification of proteins required for the processing of the EWS-FLI1 nascent transcript.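 Also: robust z of luciferase light less the median z of siRNAs with the same seed.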 Conditions: TC32 Ewing sarcoma NR0B1-luc vs CMV-luc (EWS-FLI1 target promoter against control promoter), 48 h; screened at 20 nM (by protocol). The procedure, abridged:
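Genome-wide siRNA screen (Ambion v4.1, three siRNAs per gene, 20 nM final, RNAiMax) in Ewing sarcoma TC32 cells carrying NR0B1-promoter or CMV-promoter luciferase; OneGlo luciferase read 48 h post-transfection. Data normalized, z-score-MAD transformed and seed-adjusted.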
As to AAAGUCAUCAGCAAUUUGG against OR10G8, the seed-corrected z-score was -1.41.

The sequence UGCAGGAUGACCAAAGUGC against LGALS14 gave a seed-corrected z-score of 0.705.

In the case of AUCUGCAUAAACUCCACGC against SCGN, the seed-corrected z-score was -2.24.

Consider AGCUGUAGCACCAUCAACG against OR7G3, for which the seed-corrected z-score was -1.26.

On to AAUGGUGUUGCUCUUCUCC against ZNF23, for which the seed-corrected z-score came to 1.51.

AAAGUAAUAGAAGUGUUUG against MOB3B displayed a seed-corrected z-score of 0.429.

As to UAGGGUUUGCCUUCGUGCU against CRIP1, the seed-corrected z-score is -3.24.

ACAGCACCUAGCAUGAUUG against HIGD1B yielded a seed-corrected z-score of 1.03.

In the case of UUAGUUGAGGGUGAUCCCG against MXRA5, the seed-corrected z-score was 0.422.

For the sequence UCUUUGCCUAGUGUGGUUU against TAF9, the seed-corrected z-score is -0.576.

Take UCAGGAGCAAAGCUUCUUC against VNN3: the seed-corrected z-score amounted to 0.325.

For the sequence AAAGCCCAAAUAUAGUUCC against NEUROD4, the seed-corrected z-score came to 0.947.

For the sequence UGAUUGGUUACUGCCCAGG against TAS2R20, the seed-corrected z-score was -4.87.

As to UAAAUGACAGAAGCCGUUG against SUCLG1, the seed-corrected z-score was -0.0373.

Turning to AGACUGAUGGUAGUGGUGG against PRRT1, the seed-corrected z-score is -0.57.

For the sequence UCUGCAACAAGAUCAACAG against POP5, the seed-corrected z-score was 0.345.

Consider UGGGAUCUAACUCCUUAGC against IFT172, for which the seed-corrected z-score was -2.76.

For the sequence AUACUUGUACAAUCGGUGC against DIDO1, the seed-corrected z-score is 0.123.

Consider AAGUGAAUAGAAAACAUCC against SUN5, for which the seed-corrected z-score came out at 1.29.

For UUCCAUAUAGCAGUGCACU against NDUFAF1, the seed-corrected z-score is 1.09.

Regarding UUGUGGUUUAGGGUUUUCU against YBX1, the seed-corrected z-score is -2.1.

The sequence AUCGCGAACACUAACGUAC against SUB1 gave a seed-corrected z-score of -0.141.

As to UUUCCAUAGACUUUCCCAC against KLF9, the seed-corrected z-score was -0.352.

UACACUUGAGUUGACGACC against LOC642335: the seed-corrected z-score was 0.105.

With UAUAGAUCAACAAAAAUAC against TRMT112, the seed-corrected z-score is 0.21.

The sequence UUCUCAAUGAUAUUAUGGG against SREBF2 returned a seed-corrected z-score of -0.569.

For UAAGAUACUCGGGUUUCAC against ZADH2, the seed-corrected z-score was determined as -0.425.

With UCGGUUGCGAAUCAGAAUC against NOTCH2, the seed-corrected z-score was -2.01.

In the case of AUGUUUCCCAUAACAGUGG against OR4D2, the seed-corrected z-score is -3.19.

With GAUUUCUUCAGGUGCUCCU against PDLIM7, the seed-corrected z-score was -0.372.

For AAACUUCUUGGGUUUCUAC against ZBTB8OSP1, the seed-corrected z-score is 0.246.

With AAGAGAAUCAAAAUAGUGG against GPR63, the seed-corrected z-score was -0.548.

AAUCUGCUUCUUUAAGUCG against RBBP6: the seed-corrected z-score is -2.31.

In the case of UUCUUAGACACGUAGUACC against KAT2B, the seed-corrected z-score is 0.834.

UCUGUCUCCGCUUGGAGUG against FOS: the seed-corrected z-score was 0.622.

For the sequence AAAGCGAAGAGGUCUAGGC against PASK, the seed-corrected z-score is 0.632.

Turning to UUCUUCAUGCGCAGUGUGG against INF2, the seed-corrected z-score was 0.288.

The sequence AUAGGUACUGCACUGCAGG against GPS2 displayed a seed-corrected z-score of -0.377.

In turn, UAGAUCACCAAGCCCUUCC against EFNB1 yielded a seed-corrected z-score of -0.0268.

Take UUCGGCUUCACUGUUAUCC against TNR: the seed-corrected z-score was -2.16.

On to UAUCUUCAGAUCGCUGUAC against ANKFY1, for which the seed-corrected z-score is 0.715.

As for UAGGCGACGCCCUUUUUCU against H3.X, the seed-corrected z-score is -0.0707.

UAUGUGAUUCUGGUGCUUG against LEMD1 registered a seed-corrected z-score of 0.794.

For the sequence UAUUUCACCAUCUCCGAGC against MAGEF1, the seed-corrected z-score is -2.32.

On to UGAGAUGAACUGAUCUUGC against OR10W1, for which the seed-corrected z-score is 0.324.

For the sequence AUCAUUCACAGGGAGGUCC against OAZ2, the seed-corrected z-score is 1.3.

Turning to UCGUAGGCAAGGUAAGUAG against MUCL1, the seed-corrected z-score was -0.0888.

UAUGUUCAGCUCGCAUUUC against CMAS: the seed-corrected z-score is 0.259.

Take UAUAGAGCUGCCGUCUCCG against ESRP2: the seed-corrected z-score is -0.989.

Sequence UGCUGUAAUGAUGUACUCC against KIAA1549 gave a seed-corrected z-score of -1.71.

Regarding UCGCUGACUCCAGAUAUGC against AP1G2, the seed-corrected z-score is -0.0794.

Regarding AUAGUUAUCCUUUAAUAAC against SLC2A3, the seed-corrected z-score is -2.2.

As for AAAUUAAUCUUCUUCAUUC against COX17, the seed-corrected z-score is 0.109.

As to UUUGUUGACUGCUUGACUG against METAP1D, the seed-corrected z-score is 0.33.

Regarding UUCGAGACGAUUUCCAGUG against CMIP, the seed-corrected z-score is -2.27.

For UCUUACAUAGGUAAUUGCC against AGTR1, the seed-corrected z-score was -0.402.

The sequence UUUAUAGUUGGUUAGGUUC against EPB42 yielded a seed-corrected z-score of -0.0918.

Regarding UUCCUUGAUAGGUAUGUAU against LOC388813, the seed-corrected z-score was -0.0267.

For UACGAUAUUGUUGCUACAG against SLIT2, the seed-corrected z-score was -0.0537.

As for UGAAUGGACAGUAUCUCUG against CCDC54, the seed-corrected z-score is -0.774.

For the sequence AUAGGUUUGUGAUCCAACC against AAED1, the seed-corrected z-score was determined as 0.186.

As to UCCUGCUUUAUAACUAGCC against ZNF621, the seed-corrected z-score was -4.33.

In the case of UAUAAGUUUCCUCCCAUGC against TM6SF1, the seed-corrected z-score was 0.269.

On to UACACUAGCAGUGACCAUG against MBOAT1, for which the seed-corrected z-score was 0.0459.

For the sequence AAUUCCAGAAUUACAGGCU against PRAC1, the seed-corrected z-score was -0.113.

Take UAGGUAACUAUUUCUUCUC against CHURC1: the seed-corrected z-score is 1.33.

Take AAGUUGCCAAGAACAUGCU against LINC01168: the seed-corrected z-score was -3.59.

With UAUGAUGGAGGCGUAGUUC against MYCL, the seed-corrected z-score was 0.678.

Consider UUCAAUGCAAGCAAGCUUG against OR4L1, for which the seed-corrected z-score was 0.45.

As for UUCUCAUCACUUGUAGCCU against ANKRD36C, the seed-corrected z-score is 0.48.

Regarding UCAUCAUCCAAAGAUGUAC against C20orf196, the seed-corrected z-score was -1.47.

Consider UUCAAAGUAUCGUUCUUUC against PANX3, for which the seed-corrected z-score is 1.35.

Turning to AAAAGAUGCCCAUUCAUUG against DCDC2C, the seed-corrected z-score is 1.89.

Turning to UGCGAUUGAAUAUUCUACG against CSRNP3, the seed-corrected z-score is -2.35.

Take ACAAUGGCAUCUUGUGGGC against CORT: the seed-corrected z-score is 0.108.

On to CUUUCAGCGUGGCUGUUCC against C6orf132, for which the seed-corrected z-score is -4.94.

As for UACGUUUGCUUUGCGCUCG against NR0B1, the seed-corrected z-score was -0.672.

Take AAAUCAACCAAUUAAAGUC against LOC403323: the seed-corrected z-score is 1.01.

Turning to UCUGAUGUAAUUUCCAGUU against AARD, the seed-corrected z-score was 0.424.

AACUCAUUCCCUUCUUUCC against ZMAT3 had a seed-corrected z-score of -0.582.

As to UACUAGGUACGAACCGUCC against PPTC7, the seed-corrected z-score was -0.527.

For the sequence UAAAGAGUGGUGUUGGUGG against RSPH3, the seed-corrected z-score came out at -0.756.

On to AAGGUGUCGAUGUCCAUGG against MSLNL, for which the seed-corrected z-score is -2.6.

UCCAGUAGCACCAUAGUUC against ZNF449: the seed-corrected z-score is -0.629.

Turning to UCUCUUUAAAGACUCCUCC against LPO, the seed-corrected z-score was determined as 0.133.

Source of the values: PubChem BioAssay AID1159506 (National Center for Advancing Translational Sciences (NCATS), 2015).
